Outcome and AC50 data for 40 compounds are collected here from PubChem BioAssay (EPA / NIEHS).

Results filed as inconclusive are left out. The source made the active and inactive calls. Rule for the calls: active = hit-call score of the fitted dose curve at least 0.9, where 1 is the maximum; inconclusive = response in the unintended direction; inactive = score below 0.9.

Hepatocyte nuclear factor 4-alpha (Homo sapiens), sequence (P41235 whole entry, looked up): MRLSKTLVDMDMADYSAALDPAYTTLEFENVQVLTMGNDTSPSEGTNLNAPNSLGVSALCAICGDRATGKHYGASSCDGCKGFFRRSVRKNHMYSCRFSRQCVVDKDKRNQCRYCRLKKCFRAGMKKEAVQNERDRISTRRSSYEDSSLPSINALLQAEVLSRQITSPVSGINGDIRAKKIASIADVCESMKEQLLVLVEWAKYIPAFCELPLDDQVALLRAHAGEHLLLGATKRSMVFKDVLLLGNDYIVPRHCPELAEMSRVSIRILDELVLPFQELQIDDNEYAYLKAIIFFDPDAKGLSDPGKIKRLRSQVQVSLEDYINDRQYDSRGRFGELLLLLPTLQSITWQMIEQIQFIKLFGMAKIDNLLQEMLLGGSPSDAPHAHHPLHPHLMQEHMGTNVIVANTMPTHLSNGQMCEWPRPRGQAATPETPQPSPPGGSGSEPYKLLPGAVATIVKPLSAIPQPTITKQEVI

This assay deals with Hepatocyte nuclear factor 4-alpha (Homo sapiens) (UniProt P41235). The experiment in a line: ATG_HNF4a_TRANS: Attagene TRANS-FACTORIAL HepG2 Assay for human Hepatocyte Nuclear Factor 4 alpha (HNF4a) (AID 2282982). The conditions noted are these: HepG2 HNF4a transactivation reporter, mRNA readout. The method, then:
ATG_TRANS is a cell-based, multiplexed-readout assay that uses HepG2, a human liver cell line, with measurements taken at 24 hours after chemical dosing in a 24-well plate.ATG_HNF4a_TRANS is one of 30 assay component(s) measured or calculated from the ATG_TRANS assay. It is designed to make measurements of mRNA induction, a form of inducible reporter, as detected with fluorescence intensity signals by Reverse transcription polymerase chain reaction (RT-PCR) and Capillary electrophoresis technology.Data from the assay component ATG_HNF4a_TRANS was analyzed into 1 assay endpoint. This assay endpoint, ATG_HNF4a_TRANS, was analyzed in the positive analysis fitting direction relative to DMSO as the negative control and baseline of activity. Using a type of inducible reporter, measures of mRNA for gain-of-signal activity can be used to understand the reporter gene at the transcription factor-level as they relate to the gene HNF4A. Furthermore, this assay endpoint can be referred to as a primary readout, because this assay has produced multiple assay endpoints where this one serves a reporter gene function. To generalize the intended target to other relatable targets, this assay endpoint is annotated to the nuclear receptor intended target family, where the subfamily is orphan.
Human liver HepG2 cells are transiently transfected with multiple reporter transcription units (MRTUs) in 6-well plates using FuGene 6 reagent (Roche; 3 ml FuGene/1 mg DNA). The MRTU constructs are regulated by a cis-regulating element (promoter). […] A major difference between the CIS and TRANS system is that in CIS activities of endogenous TFs are measured, whereas the TRANS assay evaluates changes in activities of exogenous, chimeric NR-Gal4 proteins. […] At the end of 24 hour incubation, total RNA was isolated using TriZol reagent (Invitrogen). The isolated RNA is then reverse-transcribed using oligo(dT) primer and Mo-MLV reverse transcriptase (Invitrogen) with DNAse I (Ambion) treatment for 30 min. The one-tenth of the produced cDNA was amplified by PCR using Taq DNA polymerase (Invitrogen) and two reporter sequence-specific primers. The PCR products were fluorescently labeled by primer extension with 6-arboxyfluorescein (6-FAM) 5'-labeled reporter sequence-specific primer (2 min at 95 C, 20 s at 68 C and 10 min at 72 C) and these products were digested with 5U of HpaI (New England Biolabs) for 2h at 37 C. The fragments were purified using Qiaquick PCR columns (Qiagen), analyzed on an ABI 3130xL genetic analyzer (Applied Biosystems) with peak positions identified by using a set of X-rhodamine (ROX)-labeled MapMarker1000 molecular weight standards (BioVentures). The raw capillary electrophoresis data was processed using Attagraph software (Attagene).
`CO[Si](CCCOCC1CO1)(OC)OC` (stereo not given): the compound was called inactive.

Turning to `CCc1ccc(C)nc1`, the compound was classed as inactive.

As for `C=C(C)C(=O)OCC(F)(F)C(F)(F)C(F)(F)C(F)F`, the result was inactive.

In the case of `OCC(F)(F)C(F)(F)C(F)(F)C(F)(F)C(F)(F)C(F)(F)C(F)(F)C(F)(F)CO`, the compound was called inactive.

With `CCCCCCCCCCCC(=O)Cl`, the outcome was inactive.

On to `CN(C)C(C)(C)CO`, for which the call was inactive.

What is called AC50 is the concentration giving half of the maximal activity seen. For the compound `CC(O)C#CC(C)O` (stereo not given), the half-maximal activity concentration (AC50) was 151 µM (active).

`CNS(=O)(=O)C(F)(F)C(F)(F)C(F)(F)C(F)(F)C(F)(F)C(F)(F)C(F)(F)C(F)(F)F`: the compound was classed as inactive.

On to `CC(C)(C)c1cc(CCC(=O)OCC(COC(=O)CCc2cc(C(C)(C)C)c(O)c(C(C)(C)C)c2)(COC(=O)CCc2cc(C(C)(C)C)c(O)c(C(C)(C)C)c2)COC(=O)CCc2cc(C(C)(C)C)c(O)c(C(C)(C)C)c2)cc(C(C)(C)C)c1O`, for which the result was inactive.

As to `CC(C)(C)c1cc(CCC(=O)NCCCCCCNC(=O)CCc2cc(C(C)(C)C)c(O)c(C(C)(C)C)c2)cc(C(C)(C)C)c1O`, the outcome was inactive.

Consider `CCN(CC)c1ccc(C=O)cc1`, for which the outcome was inactive.

As for `CCCC(=O)OCC(COC(=O)CCC)OC(=O)CCC`, the compound was called inactive.

Regarding `NC(O)(C(F)(F)F)C(F)(F)F`, the result was inactive.

In the case of `CCOC(=O)CC(=O)C(F)(F)C(F)(F)F`, the result was inactive.

For `CC(C)OC(=O)COc1ccc(Cl)cc1Cl`, the compound was classed as inactive.

Turning to `O=C(Cl)c1ccc(Cl)cc1Cl`, the result was inactive.

As to `NS(=O)(=O)C(F)(F)C(F)(F)C(F)(F)C(F)(F)C(F)(F)C(F)(F)F`, the compound was classed as inactive.

As to `CCOC(OCC)OCC`, the call was inactive.

For the compound `O=C(O)CCC(F)(F)C(F)(F)C(F)(F)F`, the compound was classed as inactive.

With `CCn1c2ccccc2c2ccccc21`, the compound was called inactive.

For the compound `CCN(CC)c1ccc(N=Nc2ccccc2)cc1`, the compound was classed as inactive.

As to `NC(=O)C(F)(F)C(F)(F)C(F)(F)F`, the result was inactive.

On to `Cc1cccc(C)n1`, for which the result was inactive.

For `O=C(O)C(F)(F)C(F)(F)C(F)(F)C(=O)O`, the result was inactive.

Regarding `NC(=O)C(F)(F)C(F)(F)C(F)(F)C(F)(F)C(N)=O`, the result was inactive.

Turning to `O=S(=O)(OCC(F)(F)F)C(F)(F)C(F)(F)C(F)(F)C(F)(F)F`, the outcome was inactive.

For the compound `N#CCCOCCC#N`, the compound was called inactive.

With `CCCCOC(=O)[C@H](C)O`, the result was inactive.

On to `OCCCCC(F)(F)C(F)(F)C(F)(F)C(F)(F)F`, for which the result was inactive.

For `CCOCN(C(=O)CS(=O)(=O)O)c1c(C)cccc1CC`, the result was inactive.

Regarding `CO[Si](C)(CCC(F)(F)C(F)(F)C(F)(F)C(F)(F)C(F)(F)C(F)(F)F)OC`, the result was inactive.

On to `CC1=CCC(=O)O1`, for which the call was inactive.

In the case of `CCOC(C=C(C)CCC=C(C)C)OCC`, the outcome was inactive.

Take `OCCCC(F)(F)C(F)(F)C(F)(F)C(F)(F)C(F)(F)C(F)(F)C(F)(F)C(F)(F)F`: the outcome was inactive.

Consider `CN(C(=O)C(F)(F)C(F)(F)C(F)(F)F)[Si](C)(C)C`, for which the compound was called inactive.

In the case of `Cc1cc(=O)[nH]c(C(C)C)n1`, the outcome was inactive.

Take `OCCCc1cccnc1`: the result was inactive.

Regarding `O=C=NCc1cccc(CN=C=O)c1`, the outcome was inactive.

As for `CCC/C=C/CO`, the result was inactive.

On to `OCC(O)CC(F)(F)C(F)(F)C(F)(F)C(F)(F)C(F)(F)C(F)(F)C(F)(F)C(F)(F)F` (stereo not given), for which the compound was called inactive.
